In the library only some 12% were active in any assay of this set; here they are far more common.
JMJD2A Tudor inh: blocks the human JMJD2A Tudor domain; O75164; AlphaScreen JMJD2A-Tudor / H3K4me3 peptide binding; Potency, µM (titrated, usually from 114 µM), most hits filed as inhibitors; actives 4.4% (n = 390,000); AID 504339; also: nearly all actives have a fitted effect of over 50% in size
Sfp inh: Sfp phosphopantetheinyl transferase inhibition; actives 3.5% (n = 310,000); Potency, µM, hits mostly inhibitors; AID 1490; Biochemical Sfp PPTase activity, qHTS; Q9F4F7;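 also: the enzyme is Sfp with the accession as filed and its product quenches rhodamine fluorescence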
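Buffer: 50 mM Hepes-Na pH 7.6, 10 mM MgCl2, 0.01% Nonidet P-40, 0.01% BSA. Enzyme 15 nM, pre-exposed to compound 15 min; substrates then added and fluorescence change tracked over 30 min.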
BAZ2B block: blocks human BAZ2B | Q9UIF8 | AlphaScreen BAZ2B-H3K14Ac peptide displacement | Potency, µM (doses to about 114 µM), usual class: inhibitors | actives 4.4% (n = 360,000) | AID 504333; also: nearly all actives have a fitted effect of over 60% in size
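Protein-peptide AlphaScreen: BAZ2B 50 nM, b-H3K14Ac 50 nM, 1x PBS pH 7.4 + 0.01% Tween-20. Preincubation 30 min RT; cpd 30 min RT (top 110 uM); beads 20 min RT, light-protected.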
G9a block: inhibitors of human histone lysine methyltransferase G9a. AID 504332. Q96KQ7. actives 8.8% (n = 350,000). Potency, µM (top dose mostly 102 µM), hits mostly inhibitors. G9a H3K9 monomethylation, AlphaScreen, 2 h; also: nearly all actives have a fitted effect of over 75% in size
Target sequence (Q96KQ7 913-1193 limits assumed): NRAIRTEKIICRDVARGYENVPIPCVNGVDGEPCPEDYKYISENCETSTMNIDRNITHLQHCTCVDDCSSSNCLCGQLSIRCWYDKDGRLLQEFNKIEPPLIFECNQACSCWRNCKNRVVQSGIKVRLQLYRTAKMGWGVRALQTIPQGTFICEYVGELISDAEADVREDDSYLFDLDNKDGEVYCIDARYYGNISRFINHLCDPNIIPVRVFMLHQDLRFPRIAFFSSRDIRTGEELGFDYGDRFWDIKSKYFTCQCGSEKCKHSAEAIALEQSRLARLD
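Step 1: enzyme (final 20 nM) with compound, 15 min RT. Step 2: substrate peptide 500 nM and SAM 20 uM, 2 h RT. Step 3: anti-H3K9me1 antibody and AlphaScreen beads, 10 min, then plate read.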
HP1b binding inh: inhibitors of HP1-beta chromodomain binding to methylated histone tails | AlphaScreen HP1-beta / biotin-H3K9me3 peptide binding | Potency, µM (top dose mostly 114 µM), most hits filed as inhibitors | P83916 | actives 0.56% (n = 390,000); also: nearly all actives have a fitted effect of over 70% in size
Target sequence (P83916 whole entry, looked up): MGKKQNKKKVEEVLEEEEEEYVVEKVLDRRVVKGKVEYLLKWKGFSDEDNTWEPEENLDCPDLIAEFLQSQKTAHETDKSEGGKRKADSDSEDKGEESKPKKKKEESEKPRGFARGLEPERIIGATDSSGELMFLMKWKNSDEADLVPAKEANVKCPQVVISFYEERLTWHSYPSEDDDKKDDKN
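Compound inhibition of the preformed complex between 50 nM HP1-beta and 50 nM biotinylated H3K9me3 peptide was read by AlphaScreen. Buffer was PBS pH 7.4 with 0.01% Tween-20. Incubations ran 30 min at room temperature, with 10 ug/mL donor/acceptor beads.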
PLK1 PBD inh: inhibitors of human PLK1 polo-box domain binding | AID 720504 | P53350 | Plk1 PBD binding of FITC phosphopeptide, fluorescence polarization | Potency, µM, usual class: inhibitors | actives 2.8% (n = 360,000); also: series mostly up to about 57 µM; nearly all actives have a fitted effect of over 65% in size
Numbers stand for hits; n = inactive; u = inconclusive; x = not tested or not shown; ! = not active in a repeat; [ ] = remark or other dose. Calls follow the shape of the dose curve; as a rule, active = well fitted curve in the direction sought with a large enough effect; inconclusive = small, poorly fitted or top-dose-only effect, or another doubt; inactive = no such curve, though single readings can be large; an effect the other way counts as inactive or inconclusive.

SMILES | JMJD2A Tudor inh | Sfp inh | BAZ2B block | G9a block | HP1b binding inh | PLK1 PBD inh
O=C(N[C@@H](Cc1ccccc1)C(=O)NC1CCCCCC1)c1ccco1 | n | n | n | n | n | n
COc1ccc(Cn2c(=O)c3oc4ccccc4c3n(Cc3ccc(Cl)cc3)c2=O)cc1 | n | x | n | n | n | x
CCOC(=O)C1=C(C)N=c2s/c(=C\c3cccn3C)c(=O)n2C1c1cccc(OC)c1OC (centres undefined) | u | 15.8µM | u | u | n | n
O=C(COC(=O)/C=C/c1ccccc1[N+](=O)[O-])NC1CC1 | u | n | n | n[12.7 µM] | n | 16.8µM
CC12C=C(/C=C/c3ccc(C(F)(F)F)cc3)C(C)(C1)C(c1ccc(C(F)(F)F)cc1)CC2=O (centres undefined) | x | n | x | x | x | x
Cc1ccc(N(Cc2ccccc2)C(=O)CSC(C)C(=O)Nc2cc(C)on2)cc1 (centres undefined) | x | x | x | x | x | n
Cc1c(C2Nc3ccccc3C(=O)N2O)cnn1C (centres undefined) | u | n | n | 10µM | n | n
COc1ccc(/C=C2\SC(=S)N(CC3CCCO3)C2=O)cc1 (centres undefined) | u | n | 8.91µM | x | u | n
CC1(C)Cc2c(C#N)c(N)sc(=S)c2CO1 | u | 45µM | u | 7.9µM | n | n
COC(=O)C1=C(C)N(Cc2ccccc2)C(=NCCc2ccccn2)N[C@H]1c1cccc(C(F)(F)F)c1 | u | n | u | x | n | n
O=C(COC(=O)Cc1ccccc1F)Nc1ccc(Cl)cn1 | 20µM | n | n | n | n | 17µM
O=C(O)c1ccccc1SC1=NS(=O)(=O)c2ccccc21 | n | x | x | x | x | x
c1nc(N2CCOCC2)c2cc(-c3ccoc3)ccc2n1 | x | n | x | n[0.501 µM] | x | x
O=C(NCC1CCCO1)c1ccc(N2C(=O)C3CCCCC3C2=O)cc1 (centres undefined) | n | n | n | n | n | n
CSc1nnc(-c2cccn(Cc3ccccc3)c2=O)o1 | n | n | n | n | n | u
COc1cc(NC(=O)CCc2c(C)nc3c(c(C)nn3-c3ccccc3)c2C)cc(OC)c1OC | n | x | n | n | n | x
CCOc1ccc(CNC(=O)C2Cc3ccccc3N2C(=O)CC)cc1OC (centres undefined) | n | x | n | n | n | x
O=S(=O)(c1ccccc1)N1CCC(N2CCN(c3ccccc3)CC2)CC1 | x | n | n | n | x | x
CCCn1c(/C=C/c2ccccc2)nc2ccccc21 | n | u | n | n | n | n
O=C(O)c1ccc(-c2nc(-c3ccccc3)cs2)cc1 | n | n | n | n | n | n
CN(CCNC(=O)c1ccc(/C=N/O)nc1)Cc1ccccc1 | 8.91µM | n | u | 25.1µM | n | n
O=C(c1cc(COc2c(F)cccc2F)on1)N1CCN(C2CCCCC2)CC1 | n | n | n | n | n | 23.8µM
CCC(C)(C)NCC(=O)Nc1ccc(OC(F)(F)F)cc1 | n | n | n | n | n | n
O=C(CN(CC1CCCO1)C(=O)CCC(=O)Nc1ccccn1)NCC1CCCO1 (centres undefined) | n | n | n | u | n | n
COc1ccc(N=C2NC(=O)/C(=C\c3ccco3)S2)cc1 | u | u | 28.2µM | u | u | n
SMILES | JMJD2A Tudor inh | Sfp inh | BAZ2B block | G9a block | HP1b binding inh | PLK1 PBD inh
CSc1ccc(S(=O)(=O)NCC(=O)OCC(=O)N2CC(C)CC(C)C2)cc1[N+](=O)[O-] (centres undefined) | n | x | n | 50µM | n | n
O=C(CSc1nnc2ccc(-c3ccncc3)nn12)Nc1ccc(F)cc1 | n | x | n | 6.3µM | n | n
CCOc1ccc(-c2nc(C)c(C(C)=O)n2O)cc1 | n | 18µM | n | u | n | n
COC(=O)N/N=C/c1cc([N+](=O)[O-])cc(Br)c1O | n | n | n | n | n | n
CC(C)CN(C(=O)c1cc2ccccc2o1)c1c(N)n(CC(C)C)c(=O)[nH]c1=O | n | n | n | 50µM | n | n
CCc1ccc(NC(=O)CC2C(=O)N(c3cccc(OC)c3)C(=O)N2Cc2ccco2)cc1 (centres undefined) | n | x | n | u | n | x
COc1ccccc1NC(=O)CSC1=Nc2ccccc2C2=NC(Cc3ccccc3)C(=O)N12 (centres undefined) | n | x | n | n | n | x
CCC(=C(c1ccc(OC)cc1)c1ccc(OC)cc1)c1cn(CC(O)CN(CCO)CCO)c2ccccc12 (centres undefined) | 45µM | u | 35µM | 40µM | n | n
COc1cccc(C(=O)N2CCN(C3CCCCC3)CC2)c1 | 11µM | n | u | x | n | n
CCOC(=O)c1cc(-c2ccccc2)sc1NC(=O)CC | n | n | n | 56µM | u | 21µM
COc1ccc(N2CCN(C(=O)CCc3c[nH]c4ccccc34)CC2)cc1 | n[11.4 µM] | n | u | 56.2µM | n | n
NC(Cc1ccc(Cl)cc1)C(=O)O (centres undefined) | x | n | x | 9.5µM! | x | x
O=C(Nc1nc2n(n1)C(c1ccc(Cl)cc1)C=C(c1ccccc1)N2)c1ccco1 (centres undefined) | n | x | n | n | n | x
O=C(CCCN=C1NS(=O)(=O)c2ccccc21)OCC(=O)c1ccccc1Cl | n | x | n | u | n | n
CC(C)NCCOCCOc1ccc(Cl)cc1Br | 3.2µM | n | u | u | n | n
CCN1C(=O)/C(=C\c2nc3ccccc3c(=O)n2CC)c2ccccc21 | 15.8µM | n | 44.7µM | 63.1µM | u | n
Cc1ccc(Oc2c(C(F)(F)F)oc3cc(OCC(=O)NC4CCCCC4)ccc3c2=O)cc1 | n | x | n | n | n | x
OCCN1CCN(c2cc(-c3ccccc3)c3ccccc3n2)CC1 | 0.79µM | n | 40µM | u | u | n
O=C(NCCc1nc2ccccc2n1Cc1ccccc1F)c1ccc(F)cc1 | n | x | n | n | n | x
Nc1ccc(-c2ccc(N)c(C(=O)O)c2)cc1C(=O)O | n | n | n | u | n | n
COc1ccc(N2CCN(C(=O)c3cccnc3SCc3cccc(Br)c3)CC2)cc1 | 22.4µM | n | u | 12.6µM | u | n
O=C(O)c1cc(=O)cc(C(=O)O)[nH]1 | n | 40µM | n | 1.7µM! | n | n
Cc1cccc(-c2nnc3sc(-c4ccccc4C)nn23)c1 | n | 50µM | n | n | n | n
CC(=O)Nc1cc2nc(C)n(Cc3ccc([N+](=O)[O-])cc3)c2nc1C | n | n | u | n | n | n
CCS(=O)(=O)c1cc([N+](=O)[O-])c(Sc2ccccc2NC(C)=O)s1 | 20µM | 0.447µM | n | 1.12µM | n | u
Cc1ccccc1N(C)S(=O)(=O)c1nnc(NC(=O)C(C)C)s1 | u | x | u | u | n | x
Cc1ccc(/C=C2/C(=N)N3N=C(CC(=O)N4CCCC4)SC3=NC2=O)o1 | n | n | n | 31.6µM | n | n
O=C(Nc1cc(Cl)cc(Cl)c1)c1ccc(F)c(S(=O)(=O)NC2CCCCC2)c1 | n | x | n | n | n | x
COc1ccccc1-c1cnc(C(O)c2cc(Cl)cc(Cl)c2)[nH]1 (centres undefined) | x | x | x | x | x | n
c1ccc(-c2nnc(SCc3nc4ccccc4[nH]3)n2Cc2ccco2)cc1 | 31.6µM | n | n | x | n | n

Assay outcomes deposited in PubChem by National Center for Advancing Translational Sciences (NCATS).
